HTR5A ag: HTR5A agonism, opioid heterodimer counter-screen | P47898 | HTR5A agonist assay, luminescence, cell-based | activation, % at 9.3 µM | 340,000 compounds, 0.61% hits | AID 504692; in the data active means activation mostly above about 9.5%, no sharp cut-off; inactive means mostly below about 7.6%
HTR5A inv ag: inverse agonist of human HTR5A in OPRM1-OPRD1 counter-screen. 340,000 compounds, 0.083% hits. HTR5A cell line, luminescence, inverse agonism. inhibition, % at 9.3 µM. P47898; in the data active means inhibition mostly above about 23%, no sharp cut-off; inactive means mostly below about 18%
OPRM1-OPRD1 inv: inverse agonist of human OPRM1-OPRD1 heterodimerization; P35372+P41143; inhibition, % at 9.3 µM; 340,000 compounds, 0.21% hits; cell-based MOR-DOR heterodimer luminescence, inverse agonism; in the data active means inhibition above about 22%, passing the limit was not always enough
Target sequence (P35372 whole entry, looked up): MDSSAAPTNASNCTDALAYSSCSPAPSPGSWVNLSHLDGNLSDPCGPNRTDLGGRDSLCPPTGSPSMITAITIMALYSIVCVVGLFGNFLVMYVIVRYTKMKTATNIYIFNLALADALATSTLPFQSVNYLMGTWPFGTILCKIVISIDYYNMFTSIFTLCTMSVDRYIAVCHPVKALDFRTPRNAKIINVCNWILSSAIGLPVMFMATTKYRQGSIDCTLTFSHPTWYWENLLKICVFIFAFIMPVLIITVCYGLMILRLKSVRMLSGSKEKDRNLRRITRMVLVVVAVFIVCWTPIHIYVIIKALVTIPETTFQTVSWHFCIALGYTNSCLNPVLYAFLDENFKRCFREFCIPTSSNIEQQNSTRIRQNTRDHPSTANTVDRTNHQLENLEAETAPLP
Target sequence (P41143 whole entry, looked up): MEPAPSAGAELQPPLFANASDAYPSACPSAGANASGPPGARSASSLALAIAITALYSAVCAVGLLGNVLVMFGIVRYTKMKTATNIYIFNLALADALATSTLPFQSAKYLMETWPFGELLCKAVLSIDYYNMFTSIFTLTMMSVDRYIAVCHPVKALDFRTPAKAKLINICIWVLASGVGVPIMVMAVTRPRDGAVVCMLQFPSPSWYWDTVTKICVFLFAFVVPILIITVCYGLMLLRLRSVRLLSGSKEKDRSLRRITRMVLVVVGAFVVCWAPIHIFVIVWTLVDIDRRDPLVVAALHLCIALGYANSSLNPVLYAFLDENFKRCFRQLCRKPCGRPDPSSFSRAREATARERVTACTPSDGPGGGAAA
OPRM1-OPRD1 ag: OPRM1-OPRD1 heterodimerization agonism | P35372+P41143 | cells, luminescence | activation, % at 9.3 µM | 340,000 compounds, 0.3% hits | AID 504326; in the data active means activation above about 18%
OPRM1-D1 inv cf: OPRM1-OPRD1 heterodimer inverse agonism, confirmation | shares compounds with OPRM1-OPRD1 inv | cells expressing OPRM1/OPRD1 heterodimer, luminescence | 580 compounds, 20% hits | inhibition, % at 9.3 µM | AID 504900; in the data active means inhibition above about 32%
HTR5A inv count: HTR5A inverse agonism, opioid heterodimer counter-screen. HTR5A-expressing cells, luminescence. inhibition, % at 9.3 µM. 580 tested, under 10 active. shares compounds with OPRM1-OPRD1 inv. AID 504914; call rule not given here
Large screens that a line does not name were inactive (follow-up assays come after a bar, where shown). The list is not random: actives were taken first. Their share in the collection is about 1.1%.

COc1ccc(CNC(=O)COC(=O)/C=C/c2ccc(Cl)cc2)cc1	none
Fc1cccc(Cl)c1CNCc1cccnc1	none
CC1CC(C)CN(C(=O)Cn2ncc3c([nH]c4ccccc43)c2=O)C1 (stereo not given)	none
Cc1ccccc1NC(=S)NNc1ncc(C(F)(F)F)cc1Cl	OPRM1-OPRD1 inv 46 | OPRM1-D1 inv cf 33 | HTR5A inv count inactive
O=C(C1CC(=O)N(C2CCCC2)C1)N1CCN(c2cccc(Cl)c2)CC1 (stereo not given)	none
COc1ccc(C[C@@H]2OC3(C=CC(=O)C=C3)O[C@H]2Cc2ccc(OC)cc2)cc1	OPRM1-OPRD1 inv 39 | OPRM1-D1 inv cf inactive | HTR5A inv count inactive
Fc1ccc(-c2csc(=S)[nH]2)cc1	none
Oc1ccccc1C1=NCCNC(C(F)(F)C(F)F)=C1	none
O=C(COC(=O)c1ccccn1)c1cccc(Br)c1	OPRM1-OPRD1 inv 37 | OPRM1-D1 inv cf inactive | HTR5A inv count inactive
Cc1ccc(-c2csc3ncnc(-n4nnc5ccccc54)c23)cc1C	none
O=C(CCCn1c(SCC(=O)c2ccc(Cl)cc2)nc2ccccc2c1=O)NCc1ccco1	none
Cc1ccccc1C(=O)c1cccn1CC(=O)NCc1ccccc1	none
CCNC(=S)NNc1nnc(-c2ccccc2)c(-c2ccccc2)n1	OPRM1-OPRD1 inv 50 | OPRM1-D1 inv cf inactive | HTR5A inv count inactive
Cc1cccc(NC(=S)NC(=O)c2ccco2)n1	OPRM1-OPRD1 inv 22 | OPRM1-D1 inv cf inactive | HTR5A inv count inactive
CCCCCCN1C(=O)CC(NC(=O)OCC2c3ccccc3-c3ccccc32)C/C=C\C1C(C)C (stereo not given)	none
CC(=NNC(=O)CSCC(=O)NN=C(C)c1ccccc1)c1ccccc1	none
CC(=O)Nc1cccc(C(=O)OCC(=O)c2ccc(S(=O)(=O)N3CCCCC3)cc2)c1	OPRM1-OPRD1 inv 47 | OPRM1-D1 inv cf 49 | HTR5A inv count inactive
O=C1Nc2ccc(F)cc2C12Nc1ccccc1-c1nnc(SCc3ccccc3Cl)nc1O2 (stereo not given)	OPRM1-OPRD1 inv 78 | OPRM1-D1 inv cf 56 | HTR5A inv count inactive
C[C@@H]1COC(=O)[C@@H](CC(=O)OC(C)(C)C)C/C=C\C[C@H](CC(=O)NCCO)C(=O)N1	none
Oc1ccc(C[C@H]2CNC(=S)N2CC2CCCN2C[C@H](Cc2ccccc2)N2C[C@H](Cc3ccc(O)cc3)N(CCc3ccccc3)C2=S)cc1 (stereo not given in full)	none
O=C(NCc1cccnc1)c1ccc(NS(=O)(=O)c2ccc(F)cc2)cc1	none
Cc1ccc(S(=O)(=O)N=Nc2c(O)[nH]c3ccccc23)cc1C	OPRM1-OPRD1 inv 47 | OPRM1-D1 inv cf inactive | HTR5A inv count inactive
Cc1ccc(C(=O)NN2C(=O)/C(=C/c3cn(C)c4ccccc34)SC2=S)cc1	none
Cc1ccc(NC(=O)CCn2c(=O)c3cccn3c3ccccc32)cc1C	none
CN(C)S(=O)(=O)c1ccc(/C(O)=C2/C(=O)C(=O)N(Cc3cccnc3)C2c2cccs2)cc1 (stereo not given)	OPRM1-OPRD1 inv 40 | OPRM1-D1 inv cf inactive | HTR5A inv count inactive
Cc1ccc(C(=O)CNc2ccc(C)cc2C)cc1	OPRM1-OPRD1 inv 26 | OPRM1-D1 inv cf inactive | HTR5A inv count inactive
N#CC1(Nc2ccccc2)C(=O)Nc2ccccc21 (stereo not given)	OPRM1-OPRD1 inv 57 | OPRM1-D1 inv cf inactive | HTR5A inv count inactive
CCNC(=S)NNC(=S)NCc1ccccc1	none
COCCNC(=O)Cn1c(=O)oc2cc(S(=O)(=O)N3CC(C)CC(C)C3)ccc21 (stereo not given)	none
COc1ccc(CC(=O)OCC(=O)N(C)C2CCS(=O)(=O)C2)cc1OC (stereo not given)	none
Cc1cc2c(cc1S(=O)(=O)NCc1ccccc1Cl)OCCN2C	none
CCOc1ccc(CNC23CN4CN(CN(C4)C2)C3)cc1	OPRM1-OPRD1 inv 16 | OPRM1-D1 inv cf inactive | HTR5A inv count inactive
CCOC(=O)C1CCCN(C(=O)COc2ccc(C(=O)c3ccccc3)cc2)C1 (stereo not given)	none
O=C(NNC(=S)NCC1CCCO1)c1cc(Br)ccc1Cl (stereo not given)	OPRM1-OPRD1 inv 33 | OPRM1-D1 inv cf inactive | HTR5A inv count inactive
Cc1cc(N2CCN(C)CC2)nc2ccc(NC(=S)N3CCCCC3)cc12	none
Cc1cccc(N2CCN(C(=O)c3c(-c4ccccc4)noc3C)CC2)c1C	none
Cc1cccc(C)c1NC(=S)NNc1ncc(C(F)(F)F)cc1Cl	OPRM1-OPRD1 inv 32 | OPRM1-D1 inv cf inactive | HTR5A inv count inactive
COc1ccc(CC2NCCC3(O)CCCCC23)cc1 (stereo not given)	none
NN=C1C(=O)c2cccc3cccc1c23	OPRM1-OPRD1 inv 57 | OPRM1-D1 inv cf inactive | HTR5A inv count inactive
N#Cc1ccc(COC(=O)CN2C(=O)NC3(CCCC3)C2=O)cc1	none
O=C(COC(=O)c1ccccc1F)c1ccc(-n2nncc2-c2ccco2)cc1	OPRM1-OPRD1 inv 33 | OPRM1-D1 inv cf inactive | HTR5A inv count inactive
O=C(CNc1ccccc1C(=O)O)c1ccccc1	OPRM1-OPRD1 inv 71 | OPRM1-D1 inv cf inactive | HTR5A inv count inactive
NC(=O)CCCn1c(C(=O)c2ccc(Cl)cc2)c2ccc([N+](=O)[O-])cc2[n+]1[O-]	none
Cn1cc(/C=C2\SC(=O)NC2=S)c2ccccc21	OPRM1-OPRD1 inv 28 | OPRM1-D1 inv cf inactive | HTR5A inv count inactive
O=C(C[n+]1ccccc1)NNc1ccccc1	OPRM1-OPRD1 inv 33 | OPRM1-D1 inv cf inactive | HTR5A inv count inactive
CCn1nc([N+](=O)[O-])c(C(C#N)c2nc3cc(C(F)(F)F)ccc3s2)c(Cl)c1=O (stereo not given)	OPRM1-OPRD1 inv 31 | OPRM1-D1 inv cf inactive | HTR5A inv count inactive
CCOc1ccc(NS(=O)(=O)c2ccc(C(=O)NCC(c3ccc(OC)cc3)N3CCCC3)cc2)cc1 (stereo not given)	OPRM1-OPRD1 inv 26 | OPRM1-D1 inv cf inactive | HTR5A inv count inactive
Cc1ccc(Cn2nnc3c(=O)[nH]c(C4CCN(S(=O)(=O)c5ccc(C)cc5)CC4)nc32)cc1	none
CCOc1ccc(CCN2C(=S)N([C@@H](CC(C)C)CN3CCCC3CN3C(=S)NC[C@@H]3Cc3ccc(O)cc3)C[C@@H]2CC(C)C)cc1 (stereo not given in full)	none
Cc1ccc(NS(=O)(=O)c2cccc([N+](=O)[O-])c2)nc1	none
CNS(=O)(=O)c1cccc(C(=O)OCC(=O)c2ccc(S(=O)(=O)N3CCCCC3)cc2)c1	OPRM1-OPRD1 inv 53 | OPRM1-D1 inv cf inactive | HTR5A inv count inactive
O=C(COC(=O)COc1ccc2c(c1)CCC2)Nc1ccccc1C(F)(F)F	none
CC(C)(C)OC(=O)C[C@@H]1C/C=C\C[C@H](CC(=O)N(CCO)Cc2ccccc2)C(=O)NC[C@@H](c2ccccc2)OC1=O	OPRM1-OPRD1 inv 56 | OPRM1-D1 inv cf inactive | HTR5A inv count inactive

Assay outcomes: PubChem BioAssay, The Scripps Research Institute Molecular Screening Center
